Several values for one entry are separate records, joined by “and”; a condition that tells them apart may be missing. Equal values may be shown once. Where a structure was tested more than once in an assay, its records may differ in their call. Activity calls are given as the source filed them. The calls were made as follows: active = hit-call score of the fitted dose curve at least 0.9, where 1 is the maximum; inactive = score below 0.9.

Chain of E-selectin (Homo sapiens) (P16581 whole entry, looked up): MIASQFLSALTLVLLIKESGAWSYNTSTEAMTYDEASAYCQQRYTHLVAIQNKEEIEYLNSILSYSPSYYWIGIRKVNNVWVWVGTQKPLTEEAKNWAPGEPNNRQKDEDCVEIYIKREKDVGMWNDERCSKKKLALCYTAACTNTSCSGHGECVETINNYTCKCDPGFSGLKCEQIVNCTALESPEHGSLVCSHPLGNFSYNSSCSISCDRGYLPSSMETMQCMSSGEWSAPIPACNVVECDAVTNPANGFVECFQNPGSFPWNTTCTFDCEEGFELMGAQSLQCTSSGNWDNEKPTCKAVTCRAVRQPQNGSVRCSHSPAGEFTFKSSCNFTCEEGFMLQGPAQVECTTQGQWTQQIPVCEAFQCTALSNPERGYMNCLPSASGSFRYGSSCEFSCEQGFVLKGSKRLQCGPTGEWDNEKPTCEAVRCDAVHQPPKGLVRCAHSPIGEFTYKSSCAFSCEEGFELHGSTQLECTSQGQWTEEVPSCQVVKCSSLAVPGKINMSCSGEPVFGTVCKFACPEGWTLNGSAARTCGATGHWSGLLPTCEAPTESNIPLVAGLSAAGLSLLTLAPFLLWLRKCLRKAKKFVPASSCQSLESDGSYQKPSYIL

Read-out in this experiment: E-selectin (Homo sapiens) (UniProt P16581)
Briefly: BSK_IMphg_ESelectin: BioMAP Diversity Plus: IMphg Assay for Eselectin Biomarker Activity (AID 2284291). The following applies: primary human endothelial cells with macrophages. As for the experimental part: BSK_IMphg is a cell-based, multiplexed-readout assay that uses venular endothelial cells and macrophages, a human vascular primary cell, with measurements taken at 24 hours after chemical dosing in a microplate: 96-well plate.BSK_IMphg_ESelectin is an assay component measured in the BSK_IMphg assay. It measures E-selectin antibody related to regulation of gene expression using ELISA technology.Data from the assay component BSK_IMphg_ESelectin was analyzed at the endpoint, BSK_IMphg_ESelectin, in the positive analysis fitting direction relative to DMSO as the negative control and baseline of activity. Using a type of binding reporter, gain or loss-of-signal activity can be used to understand protein changes. To generalize the intended target to other relatable targets, this assay endpoint is annotated to the 'cell adhesion molecules' intended target family, where the subfamily is 'selectins'.
The levels of cell surface (or secreted, indicated by the prefix "s") biomarker endpoints were measured by ELISA. Overt cytotoxicity to cells in confluent adherent cultures (all systems other than the BT system) was assessed by measuring total protein levels using sulforhodamine B (SRB) staining in parallel cultures at the time of biomarker measurements, indicated as SRB endpoints. For proliferation assays for adherent cell types, individual cell types are cultured at sub-confluence and relative cell numbers quantified by SRB staining at time points optimized for each system (48 h: 3C and CASM3C systems; 72 h: BT and HDF3CGF systems; 96 h: SAg system). SRB was performed by staining cells with 0.1% SRB after fixation with 10% TCA and reading wells at 560 nm.Viability and proliferation of PBMC (T cells) was quantified by Alamar Blue reduction for the SAg and BT systems. For PBMC viability (referred to as PBMC Cytotoxicity within the assay endpoint names), cells were plated (75,000/well in a 96-well plate) and then chemical samples added for 1 h before addition of activators, SEB and TSST-1 (20 ng/mL final concentration each). Cells were incubated for 90 h. Then, Alamar Blue (20 uL/well) (Invitrogen, Cat DAL1100) was added for 6 h, and the plates were read with a fluorescence microplate reader at 546/580 nm (excitation/emission). For PBMC proliferation, cells were plated and activated as above but incubated for only 16 h prior to addition of Alamar Blue. Plates were read after 6 h.
In the case of `NCC(F)(F)C(F)(F)C(F)(F)C(F)(F)C(F)(F)C(F)(F)F`, the outcome was inactive. Consider `O=C(Cl)C(F)(F)C(F)(F)C(F)(F)C(F)(F)C(F)(F)C(F)(F)C(F)(F)F`, for which the outcome was inactive.

For `OC(O)C(F)(F)C(F)(F)F`, the outcome was inactive.

Consider `NCC(F)(F)C(F)(F)C(F)(F)C(F)(F)C(F)(F)C(F)(F)C(F)(F)C(F)(F)F`, for which the result was inactive. The term AC50 denotes the concentration giving half of the maximal activity seen. Consider `CNS(=O)(=O)C(F)(F)C(F)(F)C(F)(F)C(F)(F)C(F)(F)C(F)(F)C(F)(F)C(F)(F)F`, for which the concentration at half-maximal activity (AC50) was 5.55 µM (active) and 8.07 µM (active).

On to `O=C(O)C(F)(F)OC(F)(F)C(F)(F)OC(F)(F)C(F)(F)OC(F)(F)F`, for which the outcome was inactive. `O=S(=O)(O)CCC(F)(F)C(F)(F)C(F)(F)C(F)(F)C(F)(F)C(F)(F)C(F)(F)C(F)(F)F`: the AC50 is 21.3 µM (active) and the result was inactive. Take `FC(F)(F)C(F)(F)C(F)(F)C(F)(F)C(F)(F)C(F)(F)C(F)(F)CCI`: the outcome was inactive.

In the case of `NC(=O)C(F)(F)C(F)(F)C(F)(F)F`, the result was inactive. For `C=CC(=O)OCC(F)(F)C(F)(F)C(F)(F)COC(=O)C=C`, the AC50 is 40 µM (active) and 33.5 µM (active). Turning to `CN(C(=O)C(F)(F)C(F)(F)C(F)(F)F)[Si](C)(C)C`, the result was inactive.

For the molecule `OCC(F)(F)C(F)(F)C(F)(F)CO`, the result was inactive. The same measure, in the same setting: under `FC(F)(F)C(F)(F)C(F)(F)CC1CO1` (stereo not given) stands “inactive”; under `O=C(F)C1(F)C(F)(F)C(F)(F)C(F)(F)C(F)(F)C1(F)F`, “inactive”. With `CCN(CCO)S(=O)(=O)C(F)(F)C(F)(F)C(F)(F)C(F)(F)C(F)(F)C(F)(F)C(F)(F)C(F)(F)F`, the AC50 is 5.54 µM (active) and 6.2 µM (active). With `O=C(O)C(F)(F)C(F)(F)C(F)(F)C(F)(F)C(F)(F)C(F)(F)C(F)F`, the outcome was inactive. Same read-out and setting: in the case of `NC(O)(C(F)(F)F)C(F)(F)F` it was “inactive”; in that of `OCC(O)CC(F)(F)C(F)(F)C(F)(F)C(F)(F)C(F)(F)C(F)(F)C(F)(F)C(F)(F)F` (stereo not given), “inactive”.

In the case of `C[Si](Cl)(Cl)CCC(F)(F)C(F)(F)C(F)(F)C(F)(F)C(F)(F)C(F)(F)F`, the outcome was inactive. Still for that read-out and setting: in the case of `O=C(O)CCC(F)(F)C(F)(F)C(F)(F)F` it was “inactive”. Still for that read-out and setting: under `NC(=O)C(F)(F)C(F)(F)C(F)(F)C(F)(F)C(F)(F)C(F)(F)C(F)(F)F` stands “inactive”.

Turning to `O=C(O)CCC(F)(F)C(F)(F)C(F)(F)C(F)(F)C(F)(F)C(F)(F)C(F)(F)F`, the AC50 is 2.27 µM (active) and 1.87 µM (active). Regarding `OCC(O)CC(F)(F)C(F)(F)C(F)(F)C(F)(F)F` (stereo not given), the outcome was inactive. Still for that read-out and setting: in the case of `NC(=O)C(F)(F)C(F)(F)C(F)(F)C(F)(F)C(N)=O` it was “inactive”; in that of `C=CC(=O)OCCC(F)(F)C(F)(F)C(F)(F)C(F)(F)F`, “inactive”. Regarding `NS(=O)(=O)C(F)(F)C(F)(F)C(F)(F)C(F)(F)C(F)(F)C(F)(F)F`, the AC50 is 30 µM (active) and 21.3 µM (active). Turning to `OCC(F)(F)C(F)(F)C(F)(F)C(F)(F)C(F)(F)C(F)(F)CO`, the result was inactive.

As to `O=C(Cl)C(F)(F)C(F)(F)C(F)(F)C(F)(F)C(F)(F)C(F)(F)F`, the result was inactive. Still for that read-out and setting: in the case of `OCCCCC(F)(F)C(F)(F)C(F)(F)C(F)(F)F` it was “inactive”; in that of `COC(F)(C(F)F)C(F)(F)F` (stereo not given), “inactive”; in that of `NC(=O)C(F)(F)C(F)(F)C(F)(F)C(F)F`, “inactive”. Same read-out and setting: in the case of `CO[Si](C)(CCC(F)(F)C(F)(F)C(F)(F)C(F)(F)C(F)(F)C(F)(F)F)OC` it was “inactive”; in that of `C=CC(=O)OCC(F)(F)C(F)(F)C(F)(F)C(F)(F)C(F)(F)C(F)(F)C(F)(F)C(F)F`, “inactive”.

Regarding `O=C(O)C(F)(F)C(F)(F)C(F)(F)OC(F)(F)F`, the outcome was inactive.

Take `C=C(C)C(=O)OCC(F)(F)C(F)(F)C(F)(F)C(F)F`: the outcome was inactive. The same measure, in the same setting: under `O=S(=O)(OCC(F)(F)F)C(F)(F)C(F)(F)C(F)(F)C(F)(F)F` stands “inactive”. As for `OCC(F)(F)C(F)(F)C(F)(F)C(F)(F)C(F)(F)C(F)(F)C(F)(F)C(F)(F)CO`, the AC50 is 51.5 µM (active) and 36.1 µM (active). In the case of `O=S(=O)(O)CCC(F)(F)C(F)(F)C(F)(F)C(F)(F)F`, the result was inactive. In the case of `OCCCC(F)(F)C(F)(F)C(F)(F)C(F)(F)C(F)(F)C(F)(F)C(F)(F)C(F)(F)F`, the AC50 is 14.3 µM (active) and 11.4 µM (active).

The record behind these values is PubChem BioAssay (EPA / NIEHS).
